Assays:
[1] = target: T1, Ephrin type-B receptor 1 (Homo sapiens) (UniProt P54762); settings: at 10 µM
T1 sequence (whole entry): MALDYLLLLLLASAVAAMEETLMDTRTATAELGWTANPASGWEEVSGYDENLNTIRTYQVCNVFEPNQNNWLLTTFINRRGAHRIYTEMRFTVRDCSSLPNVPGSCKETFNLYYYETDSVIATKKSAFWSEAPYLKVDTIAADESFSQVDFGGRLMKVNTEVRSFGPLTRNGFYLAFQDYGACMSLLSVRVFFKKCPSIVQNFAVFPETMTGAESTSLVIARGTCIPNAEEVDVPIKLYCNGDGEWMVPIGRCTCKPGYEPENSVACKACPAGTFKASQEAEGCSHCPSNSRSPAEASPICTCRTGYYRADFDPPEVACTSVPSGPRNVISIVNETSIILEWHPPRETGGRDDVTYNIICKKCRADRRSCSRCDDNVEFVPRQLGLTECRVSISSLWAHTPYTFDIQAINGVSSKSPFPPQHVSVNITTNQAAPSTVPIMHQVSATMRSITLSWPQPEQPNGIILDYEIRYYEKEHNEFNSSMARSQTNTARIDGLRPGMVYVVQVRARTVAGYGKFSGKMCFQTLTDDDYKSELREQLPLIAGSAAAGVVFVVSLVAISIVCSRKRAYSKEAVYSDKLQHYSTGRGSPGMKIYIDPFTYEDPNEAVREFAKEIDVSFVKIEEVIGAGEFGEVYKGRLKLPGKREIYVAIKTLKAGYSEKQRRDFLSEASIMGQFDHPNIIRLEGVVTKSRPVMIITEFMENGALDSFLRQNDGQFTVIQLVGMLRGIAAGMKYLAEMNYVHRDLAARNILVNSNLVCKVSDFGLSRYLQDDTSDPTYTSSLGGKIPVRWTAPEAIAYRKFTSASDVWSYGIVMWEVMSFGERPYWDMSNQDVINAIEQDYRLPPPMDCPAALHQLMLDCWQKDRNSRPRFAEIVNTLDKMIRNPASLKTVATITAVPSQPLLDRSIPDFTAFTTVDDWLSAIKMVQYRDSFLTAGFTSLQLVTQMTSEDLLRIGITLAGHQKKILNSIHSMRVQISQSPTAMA

[2] = target: T2, Ephrin type-B receptor 2 (Homo sapiens) (UniProt P29323); settings: at 1 µM
T2 sequence (whole entry): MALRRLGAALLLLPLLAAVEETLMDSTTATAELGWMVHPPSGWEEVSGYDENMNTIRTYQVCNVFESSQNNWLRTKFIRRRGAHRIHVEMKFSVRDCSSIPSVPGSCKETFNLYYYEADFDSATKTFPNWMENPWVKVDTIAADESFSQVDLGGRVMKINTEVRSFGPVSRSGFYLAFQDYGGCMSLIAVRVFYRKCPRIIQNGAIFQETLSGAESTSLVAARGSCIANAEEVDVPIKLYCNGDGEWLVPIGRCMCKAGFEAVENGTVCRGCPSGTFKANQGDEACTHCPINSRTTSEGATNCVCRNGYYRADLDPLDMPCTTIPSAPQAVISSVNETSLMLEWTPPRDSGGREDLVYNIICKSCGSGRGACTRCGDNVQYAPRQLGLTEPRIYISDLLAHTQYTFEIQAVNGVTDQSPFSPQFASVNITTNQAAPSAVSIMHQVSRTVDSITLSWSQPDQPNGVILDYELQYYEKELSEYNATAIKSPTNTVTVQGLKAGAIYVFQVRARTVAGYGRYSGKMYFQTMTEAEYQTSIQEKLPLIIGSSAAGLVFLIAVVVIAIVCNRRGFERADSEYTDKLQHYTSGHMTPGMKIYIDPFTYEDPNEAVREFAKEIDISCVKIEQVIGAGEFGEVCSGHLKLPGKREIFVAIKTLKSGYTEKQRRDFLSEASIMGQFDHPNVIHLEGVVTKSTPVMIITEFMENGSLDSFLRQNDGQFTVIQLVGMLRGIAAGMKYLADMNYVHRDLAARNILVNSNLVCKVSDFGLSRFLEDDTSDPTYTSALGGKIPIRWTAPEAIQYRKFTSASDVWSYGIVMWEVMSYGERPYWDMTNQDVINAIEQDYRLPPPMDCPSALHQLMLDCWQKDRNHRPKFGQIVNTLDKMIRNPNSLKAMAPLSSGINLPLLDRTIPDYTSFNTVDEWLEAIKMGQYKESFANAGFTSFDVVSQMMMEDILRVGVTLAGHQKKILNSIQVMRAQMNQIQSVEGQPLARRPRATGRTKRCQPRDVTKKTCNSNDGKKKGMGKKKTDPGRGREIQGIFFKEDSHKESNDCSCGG

[3] = target: T2, Ephrin type-B receptor 2 (Homo sapiens); settings: at 10 µM
[4] = target: T3, Ephrin type-B receptor 3 (Homo sapiens) (UniProt P54753); settings: at 1 µM
T3 sequence (whole entry): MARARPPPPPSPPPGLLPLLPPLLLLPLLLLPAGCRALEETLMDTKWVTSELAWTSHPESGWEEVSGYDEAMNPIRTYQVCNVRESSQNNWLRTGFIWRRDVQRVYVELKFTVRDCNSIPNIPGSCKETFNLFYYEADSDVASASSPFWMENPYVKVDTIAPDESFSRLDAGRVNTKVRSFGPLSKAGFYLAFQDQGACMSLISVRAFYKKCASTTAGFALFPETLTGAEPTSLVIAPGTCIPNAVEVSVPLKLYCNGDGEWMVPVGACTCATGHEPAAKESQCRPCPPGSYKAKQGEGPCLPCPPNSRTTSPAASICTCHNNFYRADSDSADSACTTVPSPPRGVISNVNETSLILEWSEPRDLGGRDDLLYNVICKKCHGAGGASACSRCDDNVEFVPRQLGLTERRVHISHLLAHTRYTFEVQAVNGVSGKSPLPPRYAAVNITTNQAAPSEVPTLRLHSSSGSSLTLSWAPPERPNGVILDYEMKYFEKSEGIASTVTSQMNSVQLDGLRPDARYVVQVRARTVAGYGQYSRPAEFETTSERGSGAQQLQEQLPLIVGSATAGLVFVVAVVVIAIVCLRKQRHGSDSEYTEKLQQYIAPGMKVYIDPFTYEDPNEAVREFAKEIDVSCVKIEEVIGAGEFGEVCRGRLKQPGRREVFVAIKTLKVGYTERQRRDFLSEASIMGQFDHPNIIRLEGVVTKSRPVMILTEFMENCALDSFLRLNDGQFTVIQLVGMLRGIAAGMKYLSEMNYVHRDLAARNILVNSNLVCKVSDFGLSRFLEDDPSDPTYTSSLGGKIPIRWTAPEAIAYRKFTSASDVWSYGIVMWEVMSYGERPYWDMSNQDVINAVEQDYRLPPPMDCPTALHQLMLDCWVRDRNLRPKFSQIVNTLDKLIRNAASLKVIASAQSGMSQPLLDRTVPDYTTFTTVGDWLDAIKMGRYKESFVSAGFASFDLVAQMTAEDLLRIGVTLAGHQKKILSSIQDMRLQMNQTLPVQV

[5] = target: T3, Ephrin type-B receptor 3 (Homo sapiens); settings: at 10 µM
[6] = target: T4, Ephrin type-B receptor 4 (Homo sapiens) (UniProt P54760); settings: at 1 µM
T4 sequence (whole entry): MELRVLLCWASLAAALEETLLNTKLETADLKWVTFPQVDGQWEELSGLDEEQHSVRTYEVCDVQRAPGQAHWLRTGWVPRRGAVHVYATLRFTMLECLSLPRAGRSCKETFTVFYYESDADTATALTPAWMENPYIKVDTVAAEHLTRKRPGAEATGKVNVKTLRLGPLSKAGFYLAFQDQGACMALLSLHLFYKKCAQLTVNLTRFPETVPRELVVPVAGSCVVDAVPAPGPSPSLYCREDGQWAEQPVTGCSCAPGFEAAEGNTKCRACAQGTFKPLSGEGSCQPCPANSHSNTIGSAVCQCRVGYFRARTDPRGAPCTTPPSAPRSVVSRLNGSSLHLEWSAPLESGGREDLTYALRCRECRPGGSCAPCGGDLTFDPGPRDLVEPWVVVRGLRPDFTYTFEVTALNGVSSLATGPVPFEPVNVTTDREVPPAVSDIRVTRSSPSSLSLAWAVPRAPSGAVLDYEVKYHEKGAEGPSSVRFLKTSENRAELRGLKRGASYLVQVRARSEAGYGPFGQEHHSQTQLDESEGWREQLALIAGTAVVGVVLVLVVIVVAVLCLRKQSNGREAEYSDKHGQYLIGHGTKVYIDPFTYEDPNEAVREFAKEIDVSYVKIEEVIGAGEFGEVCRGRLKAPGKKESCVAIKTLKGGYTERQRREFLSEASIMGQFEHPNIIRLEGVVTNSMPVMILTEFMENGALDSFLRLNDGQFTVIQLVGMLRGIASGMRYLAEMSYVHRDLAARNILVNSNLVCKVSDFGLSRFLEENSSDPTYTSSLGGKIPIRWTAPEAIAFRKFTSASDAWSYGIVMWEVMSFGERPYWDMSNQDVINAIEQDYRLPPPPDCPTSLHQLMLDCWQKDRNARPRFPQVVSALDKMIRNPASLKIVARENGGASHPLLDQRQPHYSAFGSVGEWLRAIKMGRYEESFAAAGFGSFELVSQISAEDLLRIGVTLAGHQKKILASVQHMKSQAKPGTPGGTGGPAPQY

[7] = target: T4, Ephrin type-B receptor 4 (Homo sapiens); settings: at 10 µM
[8] = target: Receptor tyrosine-protein kinase erbB-4 (Homo sapiens) (UniProt Q15303); settings: at 1 µM
[9] = target: Receptor tyrosine-protein kinase erbB-4 (Homo sapiens) (UniProt Q15303); settings: at 10 µM
[10] = target: Focal adhesion kinase 1 (Homo sapiens) (UniProt Q05397); settings: at 1 µM
Chain of Focal adhesion kinase 1 (Homo sapiens) (Q05397 2-1052 limits assumed): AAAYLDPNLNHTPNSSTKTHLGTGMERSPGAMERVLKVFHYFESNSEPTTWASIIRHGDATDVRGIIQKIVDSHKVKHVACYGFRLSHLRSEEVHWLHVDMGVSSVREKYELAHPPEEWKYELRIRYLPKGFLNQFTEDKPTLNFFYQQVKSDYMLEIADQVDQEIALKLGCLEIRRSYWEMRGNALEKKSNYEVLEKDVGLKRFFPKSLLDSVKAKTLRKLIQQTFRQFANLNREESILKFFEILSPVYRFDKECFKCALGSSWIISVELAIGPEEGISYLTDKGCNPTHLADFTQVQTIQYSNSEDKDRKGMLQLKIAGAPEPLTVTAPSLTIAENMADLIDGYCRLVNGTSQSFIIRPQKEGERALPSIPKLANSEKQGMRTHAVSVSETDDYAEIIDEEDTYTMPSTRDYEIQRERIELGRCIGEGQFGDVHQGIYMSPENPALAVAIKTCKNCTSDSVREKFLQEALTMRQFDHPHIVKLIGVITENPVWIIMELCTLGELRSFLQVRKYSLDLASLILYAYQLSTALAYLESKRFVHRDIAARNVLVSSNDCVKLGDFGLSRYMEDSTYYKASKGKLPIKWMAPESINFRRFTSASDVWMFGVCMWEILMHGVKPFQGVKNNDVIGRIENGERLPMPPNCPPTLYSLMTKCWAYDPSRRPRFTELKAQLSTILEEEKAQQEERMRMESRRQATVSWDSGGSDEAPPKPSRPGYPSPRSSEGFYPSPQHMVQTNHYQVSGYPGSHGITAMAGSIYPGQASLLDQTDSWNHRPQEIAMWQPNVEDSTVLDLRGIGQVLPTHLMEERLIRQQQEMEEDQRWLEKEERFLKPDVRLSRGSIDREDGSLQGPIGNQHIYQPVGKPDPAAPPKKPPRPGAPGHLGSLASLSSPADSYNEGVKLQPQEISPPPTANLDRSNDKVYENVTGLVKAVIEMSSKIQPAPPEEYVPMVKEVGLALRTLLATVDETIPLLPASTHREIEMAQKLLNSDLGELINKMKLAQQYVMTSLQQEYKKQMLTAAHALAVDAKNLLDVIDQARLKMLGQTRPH

Chain of Receptor tyrosine-protein kinase erbB-4 (Homo sapiens) (Q15303 whole entry): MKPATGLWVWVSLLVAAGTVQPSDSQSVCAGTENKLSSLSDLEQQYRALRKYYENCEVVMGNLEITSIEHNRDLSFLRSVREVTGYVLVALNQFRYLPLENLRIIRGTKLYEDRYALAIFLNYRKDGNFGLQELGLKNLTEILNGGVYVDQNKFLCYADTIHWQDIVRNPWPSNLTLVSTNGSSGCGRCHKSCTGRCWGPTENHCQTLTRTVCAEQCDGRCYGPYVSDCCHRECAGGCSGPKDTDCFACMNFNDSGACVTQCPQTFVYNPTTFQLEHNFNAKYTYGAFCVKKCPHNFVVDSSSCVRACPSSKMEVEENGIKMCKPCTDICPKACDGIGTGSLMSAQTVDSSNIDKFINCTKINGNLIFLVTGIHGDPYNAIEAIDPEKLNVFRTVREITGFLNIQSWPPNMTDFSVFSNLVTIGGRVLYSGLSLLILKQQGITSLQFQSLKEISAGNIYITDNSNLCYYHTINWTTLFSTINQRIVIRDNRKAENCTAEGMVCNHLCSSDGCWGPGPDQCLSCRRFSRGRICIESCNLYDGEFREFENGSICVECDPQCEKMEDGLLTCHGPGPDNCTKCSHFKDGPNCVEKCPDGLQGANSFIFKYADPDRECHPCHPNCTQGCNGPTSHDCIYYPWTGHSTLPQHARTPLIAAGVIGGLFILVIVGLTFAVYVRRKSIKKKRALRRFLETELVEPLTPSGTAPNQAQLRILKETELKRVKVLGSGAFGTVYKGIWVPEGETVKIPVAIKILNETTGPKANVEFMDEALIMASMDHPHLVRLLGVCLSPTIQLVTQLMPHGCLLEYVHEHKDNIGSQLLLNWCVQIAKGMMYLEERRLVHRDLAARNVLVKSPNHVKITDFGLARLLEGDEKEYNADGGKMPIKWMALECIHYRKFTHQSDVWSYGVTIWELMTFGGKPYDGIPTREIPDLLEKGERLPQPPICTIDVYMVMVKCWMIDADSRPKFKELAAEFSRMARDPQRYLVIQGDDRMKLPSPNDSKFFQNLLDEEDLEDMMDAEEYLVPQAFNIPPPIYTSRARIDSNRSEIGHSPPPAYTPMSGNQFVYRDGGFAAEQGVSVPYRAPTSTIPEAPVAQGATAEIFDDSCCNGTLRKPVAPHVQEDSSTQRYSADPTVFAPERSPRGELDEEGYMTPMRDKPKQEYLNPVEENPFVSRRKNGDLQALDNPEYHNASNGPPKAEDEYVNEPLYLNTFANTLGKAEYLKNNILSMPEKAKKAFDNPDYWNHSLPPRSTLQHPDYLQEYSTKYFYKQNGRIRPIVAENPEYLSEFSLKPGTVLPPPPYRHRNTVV

## O=C1NC(=O)c2cc(Nc3ccc(F)cc3)c(Nc3ccc(F)cc3)cc21
[1]
  residual activity: 60%
[2]
  residual activity: 105%
[3]
  residual activity: 69%
[4]
  residual activity: 100% (inactive)
[5]
  residual activity: 105%
[6]
  residual activity: 95%
[7]
  residual activity: 56%
[8]
  residual activity: 87%
[9]
  residual activity: 35%
[10]
  residual activity: 137%
